Test results published in PubChem BioAssay (NCI).
About 83,000 compounds went through this panel and 20% of them were active in at least one assay; those are over-represented in the sample as a whole.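 Compound tested at a single concentration for 48 hours in 96-well plates; a percent growth value below 10 was scored as active.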 Active and inactive are the calls of the source.

Columns and labels:
Assay in all cases: NCI-60 one-dose screen, 48 h (100 = growth as untreated, 0 = no growth, -100 = all killed)
Settings in all cases: 10 µM unless noted
[1] = system: HCT-15 colon
[2] = system: HT29 colon
[3] = system: SNB-75 CNS
[4] = system: SNB-19 CNS
[5] = system: U251 CNS
[6] = system: PC-3 prostate
[7] = system: SK-MEL-5 melanoma
[8] = system: UACC-62 melanoma
[9] = system: LOX IMVI melanoma
[10] = system: SK-MEL-28 melanoma

Measured: growth

COc1ccc(-c2cn(-c3cccc(C(=O)/C=C/c4cc(OC)c(OC)c(OC)c4)c3)c(=O)[nH]2)cc1
active: [1] 3.15% | [2] -67.1% | [5] -51.8% | [7] -54% | [8] -42.8% | [9] -68% | [10] -33.9%
inactive: [3] 49.6% | [4] 34.2% | [6] 20.6%

Nc1nc(N)c(-c2ccc(Cl)cc2)c(/C=C/c2ccc([N+](=O)[O-])cc2)n1
inactive: [1] 66.3% | [2] 63.8% | [3] 78.3% | [4] 75% | [5] 82.9% | [6] 32.4% | [7] 79.6% | [8] 83.1% | [9] 60.6%

CCOc1ccc2nc(-c3cccc(OCC(=O)NC(C)C)c3)nc(Nc3ccc(-c4cn[nH]c4)cc3)c2c1
inactive: [1] 30.8% | [4] 19.4%
active: [2] -27.6% | [3] -62% | [5] -33.8% | [6] 0.124% | [7] -81.1% | [8] -6.26% | [9] -10.8%

N=C(N)c1ccc(-c2ccc(-c3ccc(Cl)c(Cl)c3)o2)cc1
inactive: [3] 78.6% | [4] 25.4% | [6] 47.4% | [7] 83.5% | [8] 93.5%
active: [1] -55.7% | [2] -20.3% | [5] -36.9% | [9] -96%

CC(C)(C)Nc1c(-c2c3ccccc3cc3ccccc23)nc2ccccn12
inactive: [1] 79.7% | [2] 55.3% | [3] 64% | [4] 74.1% | [5] 68.2% | [6] 37.9% | [7] 84% | [8] 50.6% | [9] 85.9% | [10] 82.2%

Cn1c(NCCc2ccc(O)c(O)c2)nc2c1c(=O)n(Cc1ccc(Cl)cc1)c(=O)n2C
inactive: [1] 40.7% | [2] 101% | [3] 57.1% | [4] 93% | [5] 104% | [6] 60% | [7] 75.3% | [8] 82.7%

O=C1NN(C(=O)c2ccc(O)cc2)C(c2ccccc2)=N/C1=C\c1cn(-c2ccccc2)nc1-c1ccccc1
inactive: [1] 103% | [2] 95.1% | [3] 77.4% | [4] 92.5% | [5] 96.2% | [6] 104% | [7] 98.7% | [8] 92.9%

CN(C)CCCCNc1ccc(NCCCCN(C)C)c2c1C(=O)c1c(O)ccc(O)c1C2=O
active: [1] -66.4% | [2] -52.3% | [4] 2.06% | [5] -85.6% | [6] -76.9% | [9] -79%
inactive: [3] 79.5% | [7] 89.4% | [8] 104%

COc1cc(NC(=O)c2cc(O)c(CC=C(C)C)c(O)c2)cc2c1O[C@]1(C)CC[C@@H](O)C(C)(C)[C@H]1C2
active: [2] 5.24% | [3] -7.48% | [7] -20.3% | [8] -13.3%
inactive: [1] 34.3% | [4] 44.9% | [5] 13.4% | [6] 21.5% | [9] 12.7%

COc1ccc(N(C)c2nc(Cl)nc3cnn(C)c23)cc1
inactive: [3] 18.7% | [4] 29.7% | [5] 17.8% | [6] 16.2% | [8] 32% | [9] 18.7% | [10] 58.2%
active: [1] 9.08% | [2] -9.42% | [7] -25.2%

NS(=O)(=O)Oc1ccc(-c2sc3cc(O)ccc3c2C(=O)c2ccc(OCCN3CCCCC3)cc2)cc1
inactive: [1] 36.2% | [3] 39.6% | [4] 78.2% | [5] 21.9% | [6] 69.9% | [7] 46.2% | [9] 34.4% | [10] 23.6%
active: [2] 0.722% | [8] -47.2%

Cc1c(C(N)=O)sc2nc(C)n(/N=c3\scc(-c4ccccc4)n3Cc3ccccc3)c(=O)c12
inactive: [1] 14.9% | [2] 79.5% | [3] 54.8% | [4] 29.4% | [8] 27.7% | [9] 20.6% | [10] 48.2%
active: [5] 7.76% | [6] 1.97% | [7] 7.44%

CCCCN1CCN(c2ccc3nc(-c4ccc5nc(-c6ccc(OCC)c(OCC)c6)[nH]c5c4)[nH]c3c2)CC1
active: [1] -30.4% | [2] -20.8% | [4] -28.8% | [5] -61.4% | [6] -49.1% | [7] 8.19% | [9] -81.9%
inactive: [3] 24.1% | [8] 17.7% | [10] 45.8%

COc1c(C)cnc(CSc2nc(-c3ccc(C)cc3)cn2-c2ccc(Cl)cc2)c1C
inactive: [1] 98% | [2] 73.8% | [3] 98.7% | [4] 93.7% | [5] 104% | [6] 81.7% | [7] 105% | [8] 81.8% | [9] 96.5% | [10] 97.4%

C=C1C(=O)O[C@H]2[C@H]1CC/C(Cn1cc(CNCCc3c[nH]c4ccccc34)nn1)=C\CC[C@@]1(C)O[C@@H]21
inactive: [1] 102% | [2] 61.2% | [3] 79.8% | [4] 98.3% | [5] 92.8% | [6] 94.1% | [7] 96.5% | [8] 84.7% | [9] 94% | [10] 89%

CCCCCCNc1cc(C)nc2ccc(OC)cc12
inactive: [1] 60.9% | [2] 19.6% | [3] 89.2% | [4] 77.1% | [5] 55.1% | [6] 65.9% | [7] 35% | [8] 64.1% | [9] 61.4% | [10] 67.9%

CC(/C=N/NC(=O)c1cc(-c2ccco2)[nH]n1)=C\c1ccccc1
inactive: [1] 93.2% | [2] 113% | [3] 66.8% | [4] 100% | [5] 96.7% | [6] 92.1% | [7] 98.8% | [8] 94% | [9] 97.9% | [10] 104%

O=C1C(Cl)C(c2ccccc2Cl)N1n1cnnc1 (stereo unspecified)
inactive: [1] 101% | [2] 103% | [3] 74% | [4] 93% | [5] 99.6% | [6] 88% | [7] 97.3% | [8] 94.7% | [9] 91.4% | [10] 96.4%

N=C(N)c1ccc(-c2ccc(/C=C/c3ccccc3)s2)cc1
active: [1] -54% | [2] -2.42% | [5] -46.6% | [9] -82.1%
inactive: [3] 24.3% | [4] 24.3% | [6] 52.7% | [7] 81.3% | [8] 86.2% | [10] 80.8%

Fc1ccc(Nc2ccc3cc(OCCCN4CCOCC4)ccc3n2)cc1F
active: [2] -6.89% | [8] -19.8% | [9] -46.9%
inactive: [1] 28.7% | [3] 48.6% | [4] 64.9% | [5] 41.7% | [6] 45.2% | [7] 60% | [10] 43.4%

CSc1ncc(C)c(Nc2ccc(Cl)cc2)n1
inactive: [1] 99.3% | [2] 96.4% | [3] 90.4% | [4] 105% | [5] 93% | [6] 87.6% | [7] 110% | [8] 99.4% | [9] 107% | [10] 114%

O=C1N(c2ccccc2)C(=S)N[C@]12[C@H](c1ccccc1)C1CCCN1[C@]21C(=O)NC2C=CC(Cl)=C[C@H]21 (stereo partly specified)
inactive: [1] 100% | [2] 82.6% | [3] 96.6% | [4] 101% | [5] 85% | [6] 47.8% | [7] 93.1% | [8] 82.7% | [9] 100% | [10] 117%

N#C/C(=C\c1ccc(Br)cc1)n1nnc2ccccc21
active: [1] 2.5% | [2] 3.79% | [5] -35.7% | [7] 6.25% | [9] -75% | [10] 6.49%
inactive: [3] 24.8% | [4] 29% | [6] 12.7% | [8] 14%

COc1ccc(/C(C)=C(\c2ccc(Cl)cc2)c2ccc(OCCN3CCCCC3)cc2)cc1F
inactive: [3] 65% | [4] 58.3% | [5] 34.1% | [6] 28% | [7] 57.1%
active: [1] 0.563% | [2] 4.57% | [8] -33% | [9] -73.1% | [10] -21.3%

CS(=O)(=O)c1ccc(N/N=C/c2c(-c3ccc(S(C)(=O)=O)cc3)[nH]c3ccc(F)cc23)cc1
active: [7] -35.4% | [9] 3.68%
inactive: [1] 62.7% | [2] 21.8% | [3] 38.8% | [4] 26.1% | [5] 11.2% | [6] 33.9% | [8] 25.7% | [10] 14.7%

Cc1csc(NC(=O)c2sc3nc(-c4cccs4)ccc3c2N)n1
inactive: [1] 102% | [2] 102% | [3] 102% | [4] 112% | [5] 91.3% | [6] 82.6% | [7] 92.2% | [8] 98.2% | [9] 95.1% | [10] 115%

C(=C\c1nc2ccccc2[nH]1)/c1nc2ccccc2[nH]1
inactive: [1] 100% | [2] 103% | [3] 86.2% | [4] 109% | [5] 106% | [6] 90% | [7] 92.8% | [8] 91.1% | [9] 98.1% | [10] 104%

CC(C)(O)c1cccc(F)c1
inactive: [1] 99.2% | [2] 108% | [3] 92.3% | [4] 97.6% | [5] 106% | [6] 99.9% | [7] 103% | [8] 88.7% | [9] 97.7% | [10] 101%
